Compounds without any hit were thinned out: in the full panel of roughly 83,000, 20% have a hit.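 Growth was measured after 48 h exposure to one concentration of compound in 96-well plates. Values under 10 count as active.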 Values without a mark were called inactive. Active and inactive are the calls of the source.

This note sets out measurements from PubChem BioAssay (NCI).

What all share (experiment): NCI-60 one-dose screen, 48 h (100 = growth as untreated, 0 = no growth, -100 = all killed)
Details in all cases: 10 µM unless noted

The subject of experiment [1] is T-47D breast.
The subject of experiment [2] is BT-549 breast.
Experiment [3] deals with MDA-MB-435 melanoma.
In experiment [4] the test system is SW-620 colon.
Experiment [5] concerns MCF7 breast.
Experiment [6] deals with HCT-116 colon.
The test system of experiment [7] is HCC-2998 colon.
The subject of experiment [8] is KM12 colon.

Consider `O=c1cc(C2NNC(=S)N2)c2ccc3ccccc3c2o1` (stereo not drawn), for which the growth in experiment [1] is 73.1%; in experiment [2] it was 94%; in experiment [3] it was 102%; in experiment [4] it was 92.2%; in experiment [5] it was 86.9%; in experiment [6] it was 95.4%. For the same compound, the growth in experiment [7] is 113%; in experiment [8] it was 100%.

Consider `Cc1c(C)c2c(c(C)c1OCC(=O)O)CC[C@@](C)(CCC[C@@H](C)CCC[C@@H](C)CCCC(C)C)O2`, for which the growth was 23.6% [50 µM] in experiment [1]; -4.37% [50 µM] (active) in experiment [2]; 15% [50 µM] in experiment [3]; -41.8% [50 µM] (active) in experiment [4]; 15.6% [50 µM] in experiment [5]; -66.1% [50 µM] (active) in experiment [6]. For the same compound, the growth is -3.58% [50 µM] (active) in experiment [7] and -73.8% [50 µM] (active) in experiment [8].

For `O=C1Nc2ccc(F)cc2C12Nc1cc(Cl)ccc1S2` (stereo not drawn), the growth in experiment [1] is 40%; in experiment [2], 67.7%; in experiment [3], 97.5%; in experiment [4] it was 106%; in experiment [5], 60.3%; in experiment [6], 85.7%. The growth is 99.5% in experiment [7] and 90.5% in experiment [8].

As to `Cc1c(O)cc(-c2cnc(N/N=C\c3ccc(Cl)cc3)s2)c(O)c1C`, the growth in experiment [1] was -11.2% (active); in experiment [2], 67.3%; in experiment [3], 97.5%; in experiment [4], 107%; in experiment [5] it was 71.1%; in experiment [6], 94.6%. Also, the growth in experiment [7] is 111%; in experiment [8], 86.5%.

As to `CCn1c(C)nc2cc(C(N)=O)ccc21`, the growth in experiment [1] was 113%; in experiment [2], 111%; in experiment [3], 131%; in experiment [4] it was 100%; in experiment [5], 91.5%; in experiment [6], 94.6%. Further, the growth in experiment [7] was 96.9%; in experiment [8], 107%.

As for `Cc1cccc(NC(=O)CSc2nc3ccccc3[nH]2)c1`, the growth in experiment [1] was 88.9%; in experiment [2], 104%; in experiment [3] it was 103%; in experiment [4] it was 101%; in experiment [5], 92%; in experiment [6] it was 107%. Also, the growth in experiment [7] is 102%; in experiment [8], 100%.

Regarding `O=C(Nc1ccccc1)Nc1cccc(Oc2nnc(Cl)c3ccccc23)c1`, the growth in experiment [1] was -18% (active); in experiment [2], 47.7%; in experiment [3] it was 48.6%; in experiment [4] it was 73.4%; in experiment [5], -4.15% (active); in experiment [6] it was 10.6%. Besides, the growth in experiment [7] was 52.8%; in experiment [8], 43.6%.

With `COC(=O)[C@H](CSC)N(C)C(=O)[C@@H]1CSSC[C@@H](NC(=O)c2nc3ccccc3cc2O)C(=O)NCC(=O)N1C`, the growth in experiment [1] was 33.8%; in experiment [2], 111%; in experiment [3], 70%; in experiment [4], 74.2%; in experiment [5], 79.4%; in experiment [6], 71.7%. Also, the growth in experiment [7] is 98.8%; in experiment [8] it was 50.6%.

As to `S=C(Cc1ccc2c(c1)CCCC2)N1CCOCC1`, the growth is 80.2% in experiment [1]; 101% in experiment [2]; 101% in experiment [3]; 114% in experiment [4]; 94.3% in experiment [5]; 87.6% in experiment [6]. The growth in experiment [7] was 98%; in experiment [8] it was 106%.

`COc1cc(/C=C/C(=O)c2cccc(-n3cc(-c4ccccc4)[nH]c3=O)c2)ccc1O`: the growth in experiment [1] is 62.9%; in experiment [2], 43.9%; in experiment [3], 58.5%; in experiment [4], 4.95% (active); in experiment [5], 16.5%; in experiment [6], 13.5%. Moreover, the growth in experiment [7] is 78.9%; in experiment [8], 15%.

In the case of `O=c1c2c3c(sc2n2c(-c4cn(-c5ccccc5)nc4-c4ccc(Cl)cc4)nnc2n1Cc1ccccc1)CCCC3`, the growth in experiment [1] was 81.8%; in experiment [2], 103%; in experiment [3] it was 103%; in experiment [4] it was 110%; in experiment [5], 75.4%; in experiment [6], 92.6%. Besides, the growth in experiment [7] was 99.1%; in experiment [8] it was 103%.

On to `C[C@@H]1N=C(c2ccc3ccccc3n2)Nc2nc3ccccn3c2C1=O`, for which the growth in experiment [1] was 90.2%; in experiment [2], 88.8%; in experiment [3], 104%; in experiment [4], 99%; in experiment [5], 76.7%; in experiment [6], 95.5%. The growth in experiment [7] was 101%; in experiment [8], 95.3%.

On to `CCCCCCCCn1ccc2cc(NC(=O)Cn3cc(CN4CCCC4)nn3)ccc21`, for which the growth in experiment [1] was 24.1%; in experiment [2], 70.8%; in experiment [3], -72.2% (active); in experiment [4], -54.8% (active); in experiment [5] it was 8.32% (active); in experiment [6], 37.7%. Also, the figures for the growth in experiment [7] and in experiment [8] were -54% (active) and 41.8%, respectively.

In the case of `N#Cc1c2c(nn(-c3ccccc3)c1=O)C(O)=C([N+](=O)[O-])C(c1ccccc1)C2` (stereo not drawn), the growth in experiment [1] was 35.1%; in experiment [2], 91.9%; in experiment [3], 83.1%; in experiment [4], 80.6%; in experiment [5], 24.4%; in experiment [6], 58.6%. Moreover, the growth is 101% in experiment [7] and 35.7% in experiment [8].

As to `CC(C)CCC[C@@H](C)[C@H]1CC[C@H]2[C@@H](Nc3ccc(O)cc3)CCC[C@]12C`, the growth was -15.8% (active) in experiment [1]; 113% in experiment [2]; 100% in experiment [3]; 114% in experiment [4]; 56.1% in experiment [5]; 84.8% in experiment [6]. The growth in experiment [7] is 122%; in experiment [8], 87.9%.

In the case of `NC[C@H](O)c1ccc(O)c(O)c1`, the growth in experiment [1] was 110%; in experiment [2], 88.7%; in experiment [3], 109%; in experiment [4], 105%; in experiment [5], 110%; in experiment [6], 95.6%. For the same compound, the growth in experiment [7] is 102%; in experiment [8] it was 103%.
